For 27 compounds, activity results are on record in PubChem BioAssay.

The target in experiment [1] is Tumor necrosis factor receptor superfamily member 10B (Homo sapiens) (UniProt O14763). Kind of experiment: viability loss of caspase-8 NB7 cells with TRAIL – with/without TRAIL, luminescence panel, confirmation (AID 651596). The settings on record: NB7 neuroblastoma + caspase-8, TRAIL sensitization, NB7 Caspase-8, with TRAIL, mean of runs, at 10 µM, stronger effect = higher value.

Assay in experiment [2]: as above
The settings on record: NB7 neuroblastoma + caspase-8, without TRAIL, NB7 Caspase-8, without TRAIL, mean of runs, at 10 µM.

Sequence of Tumor necrosis factor receptor superfamily member 10B (Homo sapiens) (O14763 whole entry, looked up): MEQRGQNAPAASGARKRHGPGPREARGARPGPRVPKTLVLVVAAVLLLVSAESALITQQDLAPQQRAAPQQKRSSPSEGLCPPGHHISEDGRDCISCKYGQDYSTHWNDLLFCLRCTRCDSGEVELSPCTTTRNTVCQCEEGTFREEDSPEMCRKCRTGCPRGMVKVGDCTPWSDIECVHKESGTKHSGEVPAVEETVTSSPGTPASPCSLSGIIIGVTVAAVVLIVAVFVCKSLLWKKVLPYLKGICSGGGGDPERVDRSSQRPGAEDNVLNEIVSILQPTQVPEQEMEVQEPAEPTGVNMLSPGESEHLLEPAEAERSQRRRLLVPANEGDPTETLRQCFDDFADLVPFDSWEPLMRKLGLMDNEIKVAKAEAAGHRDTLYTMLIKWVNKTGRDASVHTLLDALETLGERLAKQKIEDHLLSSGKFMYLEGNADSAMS

For `COC(=O)c1ccc2nc(-c3cccc(N)c3)cn2c1`, the activity in experiment [1] is 74.5%; in experiment [2], 67.8%.

Take `CC(C)CC(=O)Nc1nc2c(c(=O)[nH]1)CCCC2`: the activity in experiment [1] is 69.3%; in experiment [2] it was 66.5%.

For the compound `O=C(Oc1c(CN2CCOCC2)cc(Cl)c2cccnc12)c1ccc(F)cc1`, the activity was 53.5% in experiment [1] and 56.1% in experiment [2].

Take `COc1ccc(/C=C(\C#N)c2nc3ccccc3[nH]2)cc1O`: the values for the activity in experiment [1] and in experiment [2] were 56.5% and 72.5%, respectively.

On to `Cc1cc(C)cc(N2C(N)=NC(N)=NC2c2ccccc2F)c1` (centres undefined), for which the figures for the activity in experiment [1] and in experiment [2] were 51.1% and 72.4%, respectively.

As to `COc1cccc(-c2noc(-c3ccc4c(c3)OCO4)n2)c1`, the activity in experiment [1] was determined as 65.7%; in experiment [2] it was 62.5%.

With `Cc1csc(C(C#N)C(=O)c2cc3ccccc3o2)n1` (centres undefined), the figures for the activity in experiment [1] and in experiment [2] were 57.3% and 61.2%, respectively.

With `Clc1ccc(-n2cnc3c(Cl)ncnc32)cc1Cl`, the activity came out at 71.7% in experiment [1] and 79% in experiment [2].

In the case of `Cc1ccc(Nc2nc(N)c3ccccc3n2)cc1C`, the results for the activity in experiment [1] and in experiment [2] were 83% and 78%, respectively.

As for `CC(=O)Nc1nc2ccccc2n1CCOc1ccccc1`, the activity in experiment [1] was 45.6%; in experiment [2] it was 49.5%.

For the compound `Cc1ccc2sc(NC(=O)CSc3nc(C)cc(C)c3C#N)nc2c1`, the results for the activity in experiment [1] and in experiment [2] were 71.5% and 57.3%, respectively.

For `Cc1nc(-c2ccc(C(=O)Nc3cccc(F)c3)cc2)cs1`, the results for the activity in experiment [1] and in experiment [2] were 76.6% and 73.5%, respectively.

Regarding `O=c1/c(=C/c2ccccn2)sc2nc3ccccc3n12`, the activity in experiment [1] came to 60%; in experiment [2], 14.9%.

Regarding `O=C(CC1SC(=Nc2ccccc2F)N(CCN2CCOCC2)C1=O)Nc1ccc(F)cc1F` (centres undefined), the activity in experiment [1] is -3.85%; in experiment [2] it was -7.28%.

Turning to `Cc1ccc(-c2nnc(NC(=O)c3ccco3)s2)cc1`, the figures for the activity in experiment [1] and in experiment [2] were 58.6% and 62.7%, respectively.

For the compound `Cc1onc(C(=O)N2CCC(Cc3ccccc3)CC2)c1[N+](=O)[O-]`, the activity in experiment [1] is 97.8%; in experiment [2], 98.1%.

On to `COn1c(SC2CCCCC2)nc2ccccc2c1=O`, for which the activity in experiment [1] stood at 60.3%; in experiment [2], 60.1%.

Consider `CCOC(=O)c1cccc(NC(=O)/C=C/c2ccc3c(c2)OCO3)c1`, for which the activity worked out at 78.9% in experiment [1] and 78.7% in experiment [2].

Regarding `Cn1cccc1/C=C1\CCc2ccccc2C1=O`, the activity in experiment [1] amounted to 63.4%; in experiment [2] it was 51.8%.

With `COc1cc2nc(CN(C)Cc3ccc(C(C)(C)C)cc3)[nH]c(=O)c2cc1OC`, the activity in experiment [1] was 70.5%; in experiment [2] it was 68%.

Consider `CCOc1ccc(C(=O)Nc2cc(C)on2)cc1`, for which the activity is 64.9% in experiment [1] and 61.7% in experiment [2].

As for `Cc1cc(C)c2c(c1)/C(=C/C(=O)c1ccc(Br)s1)C(=O)N2`, the values for the activity in experiment [1] and in experiment [2] were 91.8% and 98%, respectively.

Regarding `Cc1ccc(C(=O)Nc2ccc3c(c2)OCCO3)c(Cl)c1`, the activity was 92.3% in experiment [1] and 90.8% in experiment [2].

As to `COc1ccc2cc3cc(C(=O)NC4CC4)sc3nc2c1`, the activity worked out at 80% in experiment [1] and 81.4% in experiment [2].

On to `CC/C(=N\NC(=O)c1csc(C)c1C)c1cccs1`, for which the results for the activity in experiment [1] and in experiment [2] were 57.8% and 55.5%, respectively.

As for `O=C(Nc1ccc(N2CCCCC2)cc1)c1ccccc1`, the activity worked out at 69.6% in experiment [1] and 58.5% in experiment [2].

Regarding `C=C1C(=O)C23CCC4C(C)(C(=O)OC)CCCC4(C)C2CCC1(O)C3` (centres undefined), the results for the activity in experiment [1] and in experiment [2] were 95.6% and 98.7%, respectively.
